From PubChem BioAssay (NCATS)
Inconclusive results are not listed. Unmarked numbers belong to inactive results. Active and inactive are the calls of the source. Calls come from the whole dose curve; as a rule, active = well fitted inhibition curve with a large enough effect; inconclusive = small, poorly fitted or top-dose-only effect; inactive = flat fitted curve, though single readings scatter.

test system: Zika virus NS2B-NS3 protease; test: Primary screen GU AMC qHTS for Zika virus inhibitors (AID 1347154); details: Zika NS2B-NS3 unlinked protease, AMC fluorogenic substrate; series mostly up to 54.1 µM; activity change, negative = inhibition: at the top concentration;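 note: 0% = no-inhibitor control and -100% = no-enzyme control; nearly all actives have a fitted effect of over 70% in size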
Summary of the method: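 Unlinked Zika NS2B hydrophilic domain–NS3 protease complex at 25 nM in 10 mM Tris-HCl pH 8.0, 0.01% Tween 20, with an AMC peptide substrate. Fluorescence change (340/450 nm) over 15 min at room temperature, normalized to controls, fitted to 4-parameter Hill.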

Compound	activity change, negative = inhibition	Potency
O=C(O)Cc1cccc(-c2cc(CCCCCCc3ccc(O[C@H]4O[C@H](CO)[C@@H](O)[C@H](O)[C@@H]4O)c(-c4cccc(CC(=O)O)c4)c3)ccc2O[C@H]2O[C@H](CO)[C@@H](O)[C@H](O)[C@@H]2O)c1	1.91% [at 0.59 µM]	
Cc1ccc2c(n1)Oc1ccc(C(C)C(=O)OCC(=O)N(C)C)cc1C2 (configuration not stated)		inactive
C/C(=N\O)c1ccc(OCC(=O)N2CCCCC2)cc1	5.22%	
O=C1CN(/N=C/c2ccc(-c3ccc([N+](=O)[O-])cc3)o2)C(=O)N1	16.9% [at 104 µM]	
CC(C(=O)O)c1ccc2c(c1)[nH]c1ccc(Cl)cc12 (configuration not stated)	4.97%	
c1ccc(CCNc2nc(-c3ccccc3)cs2)cc1	-11.5%	
COC(=O)C1=C(C)NC(C)=C(C(=O)OCC(C)=O)C1c1ccccc1[N+](=O)[O-] (configuration not stated)	-2.21%	
N#C/C(=C\c1ccc(O)c(O)c1)C(=O)NCc1ccccc1	15.3%	
O=C(O)c1cc(O)c(O)c(O)c1	-5.76%	
Cc1cc(O)c2ccccc2c1O	-3.72%	
Clc1ccccc1-c1nc(-c2ccncc2)no1	-2.17%	
O=C(O)Cc1ccc(-c2ccccc2)cc1	0.212%	
Cc1c(Nc2ncccc2C(=O)O)cccc1C(F)(F)F	-2.54%	
O=c1cc(-c2ccccc2)oc2ccccc12	-5.73% [at 104 µM]	
CC(=O)SCC(CC(=O)c1ccc(C)cc1)C(=O)O (configuration not stated)	-2.95%	
COc1cc2c3cc1Oc1cc(ccc1O)C[C@@H]1c4c(cc(OC)c(O)c4Oc4ccc(cc4)C[C@@H]3N(C)CC2)CC[N+]1(C)C	-2.37%	
O=C(O)Cc1ccc2c(c1)C(=O)c1ccccc1CO2	-0.0253%	
